About 83,000 compounds went through this panel and 20% of them were active in at least one assay; those are over-represented in the sample as a whole.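 Cell lines were cultured in 96-well plates, exposed to a single compound concentration, and assessed for percent growth 48 hours later.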 Unmarked numbers belong to inactive results. The source made the active and inactive calls.
Tested on: KM12 colon
Assay: NCI-60 one-dose screen, 48 h (100 = growth as untreated, 0 = no growth, -100 = all killed)
Settings: 10 µM unless noted
Protocol: Growth inhibition of the KM12 human tumor cell line is measured as a screen for anti-cancer activity. Cells are grown in 96 well plates and exposed to the test compound for 48 hours. Compounds are tested at a single concentration, which is 10^-5 M for most compounds. The reported endpoint is percent growth (GI% or GIPRCNT), where numbers from 0 - 100% represent growth inhibition, and numbers from -100% - 0 represent cell death. For example, a value of 40 represents 60% growth inhibition. A value of 0 means no net growth occurred over the course of the experiment. A value of -40 indicates 40% of cells at the beginning of the experiment died by the end of the experiment. A value of -100 means all cells are dead at the end of the experiment.
NCI-60 Human Tumor Cell Lines Screen was performed using the standard one-dose NCI protocol, which is described in more detail at https://dtp.cancer.gov/discovery_development/nci-60/default.htm.
Compounds with GIPRCNT values below 10 were considered active. Activity score was based on GIPRCNT using the following formula: […]
Score is 0 for GIPRCNT values of 100 or above, 50 for GIPRCNT values of 0, and 100 for GIPRCNT values of -100.

Compound | growth
Cc1ccc(/C=C(/C#N)n2nnc3ncccc32)cc1 | 24.6%
c1ccc(CN=C(NCc2ccccc2)NCc2ccccc2)cc1 | 62.6%
CC1CN(/N=C/c2ccc([N+](=O)[O-])o2)C(=N)O1 (stereo not given) | 91.7%
CC(C)CNc1nc(N=[N+]=[N-])nc(NCC(C)C)n1 | 53.6% [100 µM]
CCCCCc1c(C)[nH]c(/C=C2\N=C(c3ccc[nH]3)C=C2OCc2ccccc2)c1C | -80.9% [100 µM] (active)
CSc1nc(-c2ccc(O)cc2O)c2c(=O)[nH]c(Nc3ccc(S(=O)(=O)Nc4nc(C)cc(C)n4)cc3)nc2n1 | 102%
Cc1cc(C)c(C(=O)c2cccs2)c(C)c1 | 110%
COc1cc(/C=C/C(=O)C(C(=O)/C=C/c2ccc(OC(=O)CCNc3nnc(C)s3)c(OC)c2)C(=O)CCNc2nnc(C)s2)ccc1OC(=O)CCNc1nnc(C)s1 | -39.2% (active)
COc1ccc(C2CC(c3ccc(Nc4ccnc5cc(Cl)ccc45)cc3)=NN2C(C)=O)cc1 (stereo not given) | 59.3%
Cc1cc(Cl)ccc1Nc1nc(C(F)(F)F)ccc1C(=O)N/N=C/c1ccc(Cl)cc1 | 6.03% (active)
COC(=O)Nc1ccc2ccc3c(NC(=O)OC)ccc4ccc1c2c43 (tested in a mixture with another compound) | 32.7%
CN1CCN(CCCCCN=c2cc3c(=O)n(CCCCCN4CCN(C)CC4)c(=O)c4c(NCCCCCN5CCN(C)CC5)cc5c(O)n(CCCCCN6CCN(C)CC6)c(=O)c2c5c4-3)CC1 | 2.69% (active)
CCCCCCCCCCCCC1CCCC(C)C1 (stereo not given) | 91.3%
N#CSCC1CC(O)(c2ccccc2)C(c2ccccc2)C(c2ccc(Cl)cc2)O1 (stereo not given) | -96% (active)
Cc1ccc(OCC(=O)Nc2ccc(Oc3ccccc3)cc2)c([N+](=O)[O-])n1 | 93.8%
O=C1/C=C/[C@@H](O)[C@@H]2C[C@@H](O)C[C@H]2/C=C/CCC[C@H](CO)O1 | 2.96% (active)
C1CCC(C(CC2CCCCN2)C2CCCCC2)CC1 (stereo not given) | -54.1% (active)
O=C(O)CCC(=O)OC[C@@H](NC(=O)C(Cl)Cl)[C@H](O)c1ccc([N+](=O)[O-])cc1 | 103%
O=CN1N=C(c2ccc(Cl)cc2)CC1c1cccc(Nc2ccnc3cc(Cl)ccc23)c1 (stereo not given) | 19.8%
COc1cccc(-c2nc(-c3ccc(N)cc3)co2)c1 | 99.2%

Compound | growth
CCOC1Oc2ccccc2C(=O)/C1=N/c1nccs1 (stereo not given) | 93.5%
O=C1CNc2cc(Cl)ccc2N1 | 103%
N#Cc1c(-c2ccccc2)cc(-c2ccccc2)n(CCCCC(=O)O)c1=O | 79.7%
COP(=O)(OC)C(c1ccccc1)(c1ccccc1)c1ccccc1 | 93.7%
O=C(COc1cccc(/C=C2\Oc3ccc4ccccc4c3C2=O)c1)c1ccc(Cl)cc1 | 96.5%
COc1cc(/C=C/C(=O)CC(=O)/C=C/c2ccc(OC(=O)CCNC34CC5CC(CC(C5)C3)C4)c(OC)c2)ccc1OC(=O)CCNC12CC3CC(CC(C3)C1)C2 | 5.79% (active)
N#Cc1c(-c2ccccc2)cc(-c2ccccc2)n(CCCCCCC(=O)O)c1=O | 98.9%
Cc1ccc(S(=O)(=O)NCCN2c3nc4ccccc4cc3Sc3cc4ccccc4nc32)cc1 | 165%
COc1cc(/C=C2\CN(C)CC3=C2Nc2nc(SC)[nH]c(=O)c2C3c2cc(OC)c(OC)c(OC)c2)cc(OC)c1OC (stereo not given) | 37.2%
COc1cc(-c2n[nH]nc2-c2ccccn2)cc(OC)c1OC | 102%
Cc1cc(Br)c(C)cc1Br | 103%
O=Cc1ncc(-c2ccc(C(F)(F)F)cc2)c(NC2CCCCCC2)n1 | -87.6% [100 µM] (active)
COc1ccc2c(=O)c(OC)c(-c3cc(OC)c(OC)c(OC)c3)oc2c1 | 97.8%
Cc1c2oc3c(C)ccc(C(=O)OC(C)C4NC(=O)C(C(C)C)N(C)C(=O)CN(C)C(=O)C5CCCN5C(=O)C(C(C)C)NC4=O)c3nc-2c(C(=O)OC(C)C2NC(=O)C(C(C)C)N(C)C(=O)CN(C)C(=O)C3CCCN3C(=O)C(C(C)C)NC2=O)c(N)c1=O (stereo not given) | 0.674% (active)
CCCCCc1c(C)[nH]c(/C=C2\N=C(c3ccc[nH]3)C=C2Oc2ccccc2)c1C | -81.7% [100 µM] (active)
CC(NC(N)=S)c1ccccc1 (stereo not given) | 104%
O=C1/C(=C\c2coc3ccccc3c2=O)c2ccccc2N1c1c(Cl)cccc1Cl | 27.1%
CC(C)OP(=O)(OC(C)C)c1ncc(-c2ccc(C(F)(F)F)cc2)c(NC2CCCCCC2)n1 | -95.8% [33.3 µM] (active)
Cc1csc(C#Cc2cncc(O)c2)n1 | 125%
CC(C)C[C@H](NC(=O)/C=C/Cn1ccc2ccccc2c1=O)B(O)O | 37.8%

From PubChem BioAssay (NCI)
